NS1 inh: inhibitors of influenza NS1 protein function; Potency, µM (titrated, usually from 46.1 µM); 0.4% of 270,000 active; calls by dose curve; note: actives are rising curves; nearly all actives have a fitted effect of over 50% in size
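In this qHTS, NS1 from influenza A is expressed in budding yeast, where it slows growth. Cells are switched from glucose to 2% galactose medium (pH 6.0, -URA), treated with compound, and growth recovery is read at OD600.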
Pf growth 96h: P. falciparum growth inhibition at 96 hours. 6.9% of 320,000 active. Potency, µM (top dose mostly 28.7 µM), hits mostly inhibitors. P. falciparum luciferase reporter growth, 96 h
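Two-generation exposure (96 h) targets delayed-death phenotype. Reporter parasites carrying integrated firefly luciferase, in red cells at 2% hematocrit and 0.05% parasitemia final, kept at 37 C, 5% CO2; luminescence loss indicates inhibition.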
Giardia FBPA inh: blocks Giardia fructose-bisphosphate aldolase activity; A8B2U2; purified Giardia FBPA; Potency, µM (titrated, usually from 59.6 µM), hits mostly inhibitors; 0.71% of 290,000 active; AID 2451; note: nearly all actives have a fitted effect of over 55% in size
Target sequence (A8B2U2 whole entry, looked up): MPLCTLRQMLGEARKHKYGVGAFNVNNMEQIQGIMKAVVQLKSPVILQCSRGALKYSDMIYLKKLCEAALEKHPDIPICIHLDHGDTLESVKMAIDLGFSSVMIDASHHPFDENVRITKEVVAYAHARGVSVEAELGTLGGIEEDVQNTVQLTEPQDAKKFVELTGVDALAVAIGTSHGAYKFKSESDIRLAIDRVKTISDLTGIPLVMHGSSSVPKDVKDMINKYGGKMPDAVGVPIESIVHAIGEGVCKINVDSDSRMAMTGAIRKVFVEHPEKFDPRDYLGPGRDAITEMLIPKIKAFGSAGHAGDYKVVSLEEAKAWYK
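Giardia FBPA (40 nM reagent) was preincubated 10 min at RT with compound (up to 57.5 uM final), then substrate plus GAPDH/TPI/NAD/arsenate coupling system with diaphorase/resazurin was added; resorufin fluorescence (525/598 nm) was read after 20 min.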
Cycloheximide cs: affects cycloheximide protein synthesis inhibition readout, counter-screen | max response, % | 12% of 300,000 active | cell reporter, cycloheximide protein synthesis inhibition counterscreen; in the data active = max response mostly above about 13%, no sharp cut-off; inactive = mostly below about 14%; note: read at 38.3 µM for the half of the compounds with a filed dose
Pf growth 48h: inhibits P. falciparum growth in the first generation, 48 h. P. falciparum luciferase growth in erythrocytes, 48 h. Potency, µM (series often up to 28.7 µM), most hits filed as inhibitors. 5.9% of 310,000 active
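In quantitative HTS format, infected erythrocytes bearing luciferase-reporter parasites were treated for a single generation at 37 C. Luminescence after adding detection reagent served as the growth measure.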
Shiga toxin inh: Shiga toxin inhibition; Vero cells, Shiga toxin protein synthesis inhibition reporter; inhibition, % at 38.7 µM; 9.2% of 290,000 active; in the data active = inhibition mostly above about 28%, no sharp cut-off; inactive = mostly below about 43%
Each line names hits and unclear results; the compound was inactive in the other large screens. This is a sample that favours compounds with a hit; in the whole collection about 21% have one here. Unless noted, calls come from the whole dose curve; as a rule, active = well fitted curve in the direction sought with a large enough effect; inconclusive = small, poorly fitted or top-dose-only effect, or another doubt; inactive = no such curve, though single readings can be large; an effect the other way counts as inactive or inconclusive.

Cc1cc(C)nc(SCc2ccc(C(=O)NNC(=O)Nc3cccc(Cl)c3)cc2)n1	NS1 inh inconclusive
COc1ccc(CC(=O)Nc2ccccc2N2CCCC2)cc1	Pf growth 96h inconclusive, Pf growth 48h inconclusive (no result: Giardia FBPA inh)
Cc1ccccc1CNC(=O)CN(c1ccccc1Cl)S(C)(=O)=O	Pf growth 96h inconclusive
CC(C)c1ccc2c(c1)C1Cc3ccccc3C1N2 (stereo not drawn)	Pf growth 96h inconclusive, Giardia FBPA inh inconclusive, Cycloheximide cs 56, Pf growth 48h inconclusive, Shiga toxin inh 42
CC(C)=CCC/C(C)=C/CO/N=C1/C[C@@H](O)[C@@H](O)[C@@H]2[C@@H]3C(=O)N(C[C@@H]4CCCO4)C(=O)[C@H]3CC[C@H]12	none (no result: NS1 inh, Pf growth 96h, Cycloheximide cs, Pf growth 48h, Shiga toxin inh)
COc1ccc2c(c1)CCc1c(-c3noc4c3CCc3cc(OC)ccc3-4)noc1-2	none (no result: Pf growth 96h, Giardia FBPA inh, Cycloheximide cs, Pf growth 48h, Shiga toxin inh)
Cc1cnc(NC(=O)CSc2nc3ccccc3s2)s1	none (no result: Pf growth 48h)
CCOc1ccc(-c2cc(C(=O)NN3CCN(C)CC3)c3cc(Cl)ccc3n2)cc1	Pf growth 96h 4.1µM, Pf growth 48h 2.3µM
Cc1ccc(S(=O)(=O)N/N=C/c2ccccc2O)cc1[N+](=O)[O-]	Cycloheximide cs 39, Shiga toxin inh 69 (no result: NS1 inh)
Cc1cc(C(=O)NNC(=O)COc2ccccc2Cl)n[nH]1	Pf growth 96h inconclusive
O=C(NCC(c1ccc(F)cc1)N1CCOCC1)c1ccco1 (stereo not drawn)	none (no result: NS1 inh, Giardia FBPA inh, Cycloheximide cs, Shiga toxin inh)
Cc1ccc(C)c(CN2C(=O)c3ccccc3S(=O)c3ccc(C(=O)NCCCN4CCCC4)cc32)c1 (stereo not drawn)	Pf growth 96h inconclusive, Pf growth 48h inconclusive
CN(C)C1NC(=O)c2cc(-c3ccccc3)sc2N1 (stereo not drawn)	Cycloheximide cs 17
CCOc1ccc(N(CC(=O)Nc2ccc(C)cc2)S(=O)(=O)c2c(C)[nH]c(=O)[nH]c2=O)cc1	none
CC(=O)Nc1ccc(S(=O)(=O)NCC(=O)OCC(=O)NC(=O)C2CCCCC2)cc1	Cycloheximide cs 21
C=CCn1c(=S)[nH]c2ccc(Br)cc2c1=O	none (no result: Pf growth 96h)
CCOC(=O)C1(Cc2ccccc2C)CCCN(C(=O)c2ccccn2)C1 (stereo not drawn)	Pf growth 96h inconclusive, Cycloheximide cs 40, Shiga toxin inh 71
Cc1cccc(C(=O)Nc2ccccc2SCC(=O)Nc2ccc(C)c(Cl)c2)c1	Cycloheximide cs 22
O=C(Nc1nc(-c2ccccc2)cs1)C1COc2ccccc2O1 (stereo not drawn)	none
O=C(CCCOc1ccc(Cl)cc1)NC1CCCCC1	Pf growth 48h inconclusive (no result: Shiga toxin inh)
O=C(Nc1ccc(Cl)cc1)c1ccc(S(=O)(=O)N2CCOCC2)cc1	Pf growth 96h inconclusive
CCCCN(C)C(=O)c1oc2ccc(S(=O)(=O)N3CCCCCC3)cc2c1C	Pf growth 96h inconclusive, Pf growth 48h inconclusive
CCN(C(=O)COC(=O)c1ccc(=O)n(Cc2ccccc2)n1)C1CCS(=O)(=O)C1 (stereo not drawn)	none (no result: NS1 inh, Giardia FBPA inh, Cycloheximide cs, Shiga toxin inh)
Cc1ccc(NC(=O)c2ccc(=O)[nH]c2)cc1S(=O)(=O)N1CCCCC1	Pf growth 48h inconclusive
Brc1ccc2nc(CSc3ncn[nH]3)cn2c1	Cycloheximide cs 16, Shiga toxin inh 84
CS(=O)(=O)N1CCC2(CC1)CN(C(=O)Nc1cccc(F)c1)C2	none (no result: NS1 inh, Pf growth 96h, Cycloheximide cs, Pf growth 48h, Shiga toxin inh)
CC(C)C1=Nc2cccc3cccc(c23)N1	Giardia FBPA inh inconclusive, Pf growth 48h inconclusive
C/C(CC(=O)Nc1ccc2c(c1)OCCO2)=N\NC(=O)Cc1ccc(Cl)cc1	Pf growth 96h inconclusive, Shiga toxin inh 129.2
CN(C)c1ccc(CNn2cnnc2SCc2ccccc2F)cc1	Cycloheximide cs 24.6, Shiga toxin inh 37.2 (no result: Pf growth 96h)
CC1CCN(S(=O)(=O)c2cc(C(=O)NC3(C)CCS(=O)(=O)C3)ccc2Br)CC1 (stereo not drawn)	Pf growth 96h 9.28µM, Pf growth 48h inconclusive (no result: NS1 inh, Giardia FBPA inh, Cycloheximide cs, Shiga toxin inh)
CN1CCN(c2nc(-c3cc4ccccc4o3)cs2)CC1	Cycloheximide cs 48.2, Shiga toxin inh 84.5
c1cc2cc(-c3c(-c4ccc5c(c4)OCO5)noc3-c3ccsc3)ccc2[nH]1	Cycloheximide cs 39.3, Shiga toxin inh 49.9
N=c1ccn(Cc2ccc([N+](=O)[O-])cc2)cc1	Pf growth 96h inconclusive, Pf growth 48h 4.15µM
COc1ccc(-c2cn(-c3ccc(OC)cc3)c3[n+]2-c2ccccc2CC3)cc1	Pf growth 96h 0.41µM, Pf growth 48h 1.2µM
COc1ccc(C(=O)Nc2ccc(SC(F)F)cc2)cc1	Cycloheximide cs 49, Shiga toxin inh 98
CC(=O)Nc1ccc2nc(C)n(Cc3ccc(Cl)cc3)c(=O)c2c1	Cycloheximide cs 28, Shiga toxin inh 53
Cc1ccc2c(CN3CC(C)CC(C)C3)cc(=O)oc2c1C (stereo not drawn)	Pf growth 96h 14.7µM, Pf growth 48h inconclusive
CCCc1ccc2oc(C(=O)N3CCN(c4cnccn4)CC3)c(C)c2c1	Cycloheximide cs 12, Pf growth 48h inconclusive (no result: Giardia FBPA inh)
O=C(Nc1cc(S(=O)(=O)N2CCOCC2)ccc1N1CCOCC1)c1ccc(Cl)nc1	none
Cc1cccc(Cn2c(N(C)Cc3ccccc3)nc3c2c(=O)[nH]c(=O)n3C)c1	Pf growth 96h 13µM, Pf growth 48h 12µM
CC1(c2ccc([N+](=O)[O-])cc2)Nc2ccccc2S1 (stereo not drawn)	Cycloheximide cs 33, Shiga toxin inh 65
Nc1cc(Cl)nc(N/N=C/c2c(O)ccc3ccccc23)n1	Pf growth 96h inconclusive, Cycloheximide cs 26, Pf growth 48h inconclusive, Shiga toxin inh 116
COc1ccc(C2C=C(c3ccccc3)Nc3nnnn32)cc1 (stereo not drawn)	Cycloheximide cs 21, Shiga toxin inh 53
CNc1nnc(-c2ccc(N(C)C)cc2)s1	Cycloheximide cs 18
CC(=O)Nc1cccc(NC(=O)C2CC(=O)N(CCc3ccc(F)cc3)C2)c1 (stereo not drawn)	none
Cc1cc(OCC(=O)NNC(=O)c2cccnc2)cc(C)c1Cl	Pf growth 96h inconclusive (no result: Giardia FBPA inh)
O=C(Cc1ccc([N+](=O)[O-])cc1)Nc1ccc2c(c1)C(=O)NC2=O	none (no result: NS1 inh)
O=C(c1cccc(Cl)c1)N1CCCC(C(=O)N2CCN(c3ccccc3)CC2)C1 (stereo not drawn)	Cycloheximide cs 24, Shiga toxin inh 50
C=C(C)CSc1nnc(-c2cccc(Cl)c2)n1N	Cycloheximide cs 41.5, Shiga toxin inh 110.8
CCOC(=O)C1(CCCc2ccccc2)CCN(CCCn2cccn2)CC1	Pf growth 96h 10µM, Pf growth 48h inconclusive
O=[N+]([O-])c1cccc(C2=N[C@@H](Cc3ccccc3)CO2)c1	Cycloheximide cs 52.7, Shiga toxin inh active (no result: NS1 inh, Pf growth 96h, Pf growth 48h)
CCOC(=O)NCc1ccc2[nH]c(C)cc2c1	Cycloheximide cs 18, Shiga toxin inh 24
COC(=O)[C@H](Cc1ccccc1)NC(=O)O[C@@H]1C(=O)c2ccc(OC)cc2O[C@H]1c1cccc(C(F)(F)F)c1	none (no result: NS1 inh, Pf growth 96h, Cycloheximide cs, Pf growth 48h, Shiga toxin inh)
O=C(CN1CCN(c2ccccc2O)CC1)Nc1cc(S(=O)(=O)N2CCCC2)ccc1Cl	Pf growth 96h 3.3µM, Pf growth 48h 4.1µM (no result: NS1 inh, Giardia FBPA inh, Cycloheximide cs, Shiga toxin inh)
C(=N\Nc1nncc2ccccc12)/c1ccccn1	Pf growth 96h inconclusive, Cycloheximide cs 33, Pf growth 48h 0.83µM, Shiga toxin inh 57
